Assay results reported in PubChem BioAssay (NCI).
Compounds without any hit were thinned out: in the full panel of roughly 83,000, 20% have a hit.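 Method: cells in 96-well plates; compound added at one concentration; 48 h incubation; percent growth measured; values under 10 scored active.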 Calls of active or inactive are those of the source.

What was measured:
Assay in all cases: NCI-60 one-dose screen, 48 h (100 = growth as untreated, 0 = no growth, -100 = all killed)
Conditions in all cases: 10 µM unless noted
HCT-15 colon = system: HCT-15 colon
HT29 colon = system: HT29 colon
SNB-75 CNS = system: SNB-75 CNS
SNB-19 CNS = system: SNB-19 CNS
U251 CNS = system: U251 CNS
PC-3 prostate = system: PC-3 prostate
SK-MEL-5 melanoma = system: SK-MEL-5 melanoma
UACC-62 melanoma = system: UACC-62 melanoma
LOX IMVI melanoma = system: LOX IMVI melanoma
SK-MEL-28 melanoma = system: SK-MEL-28 melanoma
SK-MEL-2 melanoma = system: SK-MEL-2 melanoma
EKVX NSCLC = system: EKVX NSCLC
SN12C renal = system: SN12C renal
UO-31 renal = system: UO-31 renal
TK-10 renal = system: TK-10 renal
ACHN renal = system: ACHN renal
CAKI-1 renal = system: CAKI-1 renal
A498 renal = system: A498 renal
CCRF-CEM leukemia = system: CCRF-CEM leukemia
MOLT-4 leukemia = system: MOLT-4 leukemia

Measured: growth

N=C(N)c1ccc(-c2ccc(-c3cc(Cl)cc(Cl)c3)o2)o1
active: HCT-15 colon -89.3% | HT29 colon -81.1% | SNB-75 CNS -68.9% | SNB-19 CNS -64.9% | U251 CNS -89.9% | PC-3 prostate -25.8% | UACC-62 melanoma -81% | LOX IMVI melanoma -83.6% | SK-MEL-28 melanoma -80.2% | SK-MEL-2 melanoma -43.5% | EKVX NSCLC -88.2% | SN12C renal -67.6% | UO-31 renal -68.1% | TK-10 renal -76.3% | ACHN renal -88.7% | CAKI-1 renal -74.7% | CCRF-CEM leukemia -39.1% | MOLT-4 leukemia -60.4%
inactive: SK-MEL-5 melanoma 16.2% | A498 renal 58.8%

CCCCC(=O)c1ccco1
inactive: HCT-15 colon 102% | HT29 colon 103% | SNB-75 CNS 86.8% | SNB-19 CNS 86.4% | U251 CNS 102% | PC-3 prostate 85.8% | SK-MEL-5 melanoma 98.8% | UACC-62 melanoma 94.9% | LOX IMVI melanoma 99.6% | SK-MEL-28 melanoma 103% | SK-MEL-2 melanoma 98.6% | EKVX NSCLC 98.7% | SN12C renal 87.9% | UO-31 renal 79.1% | TK-10 renal 96% | ACHN renal 96.7% | CAKI-1 renal 90.2% | A498 renal 74.6% | CCRF-CEM leukemia 92.3% | MOLT-4 leukemia 102%

CCN1CCN(c2cc(C(=O)Nc3nc(-c4cc(OC)c(OC)c(OC)c4)cs3)cc(C(F)(F)F)c2)CC1
inactive: HCT-15 colon 36.4% | HT29 colon 18.3% | SNB-75 CNS 57% | SNB-19 CNS 80.7% | U251 CNS 60.9% | PC-3 prostate 57.1% | SK-MEL-5 melanoma 53.7% | UACC-62 melanoma 75.4% | LOX IMVI melanoma 38.6% | SK-MEL-28 melanoma 51.8% | SK-MEL-2 melanoma 81.4% | EKVX NSCLC 64.9% | SN12C renal 71.8% | UO-31 renal 37% | TK-10 renal 82.4% | ACHN renal 73.2% | CAKI-1 renal 84% | A498 renal 73.5% | CCRF-CEM leukemia 59% | MOLT-4 leukemia 43.9%

O=C1Nc2ccc(I)cc2C1=O
inactive: HCT-15 colon 101% | HT29 colon 93.8% | SNB-75 CNS 79.8% | SNB-19 CNS 98.3% | U251 CNS 93.8% | PC-3 prostate 86.7% | SK-MEL-5 melanoma 101% | UACC-62 melanoma 92.3% | LOX IMVI melanoma 75.8% | SK-MEL-28 melanoma 104% | SK-MEL-2 melanoma 85.4% | EKVX NSCLC 102% | SN12C renal 98% | UO-31 renal 77.9% | TK-10 renal 140% | ACHN renal 103% | CAKI-1 renal 64.5% | A498 renal 122% | CCRF-CEM leukemia 119% | MOLT-4 leukemia 102%

Cc1ccc(-c2nc3nc(-c4ccccc4)nc(N4CCNCC4)c3o2)cc1
active: HCT-15 colon -77% | HT29 colon -74.4% | SNB-75 CNS -90.7% | SNB-19 CNS -80.6% | U251 CNS -90.2% | PC-3 prostate -81.6% | SK-MEL-5 melanoma -95.8% | UACC-62 melanoma -87.8% | LOX IMVI melanoma -78.6% | SK-MEL-28 melanoma -90.1% | SK-MEL-2 melanoma -92.7% | EKVX NSCLC -65.5% | SN12C renal -78.3% | UO-31 renal -91.8% | TK-10 renal -96.5% | ACHN renal -97.2% | CAKI-1 renal -99% | A498 renal -88.7% | CCRF-CEM leukemia -69.3% | MOLT-4 leukemia -69.2%

CCCCCCC1(C)NCCO1 (stereo not given)
inactive: HCT-15 colon 103% | HT29 colon 106% | SNB-75 CNS 97% | SNB-19 CNS 94.9% | U251 CNS 92.4% | PC-3 prostate 94% | SK-MEL-5 melanoma 112% | UACC-62 melanoma 86.7% | LOX IMVI melanoma 103% | SK-MEL-28 melanoma 110% | SK-MEL-2 melanoma 109% | EKVX NSCLC 112% | SN12C renal 103% | UO-31 renal 83.7% | TK-10 renal 111% | ACHN renal 103% | CAKI-1 renal 92.9% | A498 renal 96.1% | CCRF-CEM leukemia 90.2% | MOLT-4 leukemia 104%

CN1C(=O)N(C)C2Nn3c(s/c(=C\c4ccc(C(F)(F)F)cc4)c3=O)=NC21 (stereo not given)
inactive: HCT-15 colon 93.9% | HT29 colon 109% | SNB-75 CNS 82.2% | SNB-19 CNS 95.2% | U251 CNS 93.2% | PC-3 prostate 104% | SK-MEL-5 melanoma 99.5% | UACC-62 melanoma 89.7% | LOX IMVI melanoma 95.7% | SK-MEL-28 melanoma 103% | SK-MEL-2 melanoma 115% | EKVX NSCLC 100% | SN12C renal 100% | UO-31 renal 82.3% | TK-10 renal 106% | ACHN renal 105% | CAKI-1 renal 82.7% | A498 renal 109% | CCRF-CEM leukemia 101% | MOLT-4 leukemia 106%

O=C1/C(=C\c2cn(-c3ccccc3)nc2-c2ccc(-c3cccs3)cc2)CCc2ccccc21
inactive: HCT-15 colon 37.8% | HT29 colon 29.5% | SNB-75 CNS 45.8% | SNB-19 CNS 61% | U251 CNS 66.2% | PC-3 prostate 78.1% | SK-MEL-5 melanoma 66% | UACC-62 melanoma 47.7% | LOX IMVI melanoma 56.9% | SK-MEL-28 melanoma 68.8% | SK-MEL-2 melanoma 70.4% | EKVX NSCLC 68.5% | SN12C renal 66.8% | UO-31 renal 54.2% | TK-10 renal 101% | ACHN renal 79.5% | CAKI-1 renal 41.2% | A498 renal 10.3% | CCRF-CEM leukemia 48% | MOLT-4 leukemia 49.1%

C[C@]12CC[C@@H]3c4ccc(O)c([N+](=O)[O-])c4CC[C@H]3[C@@H]1CCC2=O
inactive: HCT-15 colon 94.4% | HT29 colon 95.5% | SNB-75 CNS 58.1% | SNB-19 CNS 107% | U251 CNS 93.2% | PC-3 prostate 97% | SK-MEL-5 melanoma 82.3% | UACC-62 melanoma 87.3% | LOX IMVI melanoma 90.7% | SK-MEL-28 melanoma 115% | SK-MEL-2 melanoma 107% | EKVX NSCLC 58.5% | SN12C renal 101% | UO-31 renal 81.5% | TK-10 renal 89% | ACHN renal 94.1% | CAKI-1 renal 72.7% | A498 renal 141% | CCRF-CEM leukemia 110% | MOLT-4 leukemia 80.4%

COc1cc(N2C(=O)[C@H](O)C2c2ccc(SC)cc2)cc(OC)c1OC (stereo not given in full)
active: HT29 colon -14.5% | SK-MEL-5 melanoma -13.8% | A498 renal -1.79% | CCRF-CEM leukemia 3.99% | MOLT-4 leukemia 4.67%
inactive: HCT-15 colon 12.8% | SNB-75 CNS 83.8% | SNB-19 CNS 35.9% | U251 CNS 14.4% | PC-3 prostate 22.4% | UACC-62 melanoma 33.8% | LOX IMVI melanoma 25.5% | SK-MEL-28 melanoma 67.1% | SK-MEL-2 melanoma 16.6% | EKVX NSCLC 36.7% | SN12C renal 28.7% | UO-31 renal 43.5% | TK-10 renal 40.7% | ACHN renal 31.8% | CAKI-1 renal 23.6%

COc1ccc2[nH]cc(-c3nc(-c4c[nH]c5ccncc45)cs3)c2c1
active: HCT-15 colon -10.2% | HT29 colon -15.7% | U251 CNS -49.4% | LOX IMVI melanoma -87.4% | SK-MEL-28 melanoma -88.5% | ACHN renal 4.58% | CAKI-1 renal 9.06% | CCRF-CEM leukemia -7.05% | MOLT-4 leukemia -8.02%
inactive: SNB-75 CNS 76.1% | SNB-19 CNS 47.1% | PC-3 prostate 42.4% | SK-MEL-5 melanoma 43.3% | UACC-62 melanoma 84.2% | SK-MEL-2 melanoma 84.7% | EKVX NSCLC 10.8% | SN12C renal 71.9% | UO-31 renal 49% | TK-10 renal 71.1% | A498 renal 81.5%

O=C(Nc1ccc(-c2nc(N3CCOCC3)c3cccn3n2)cc1)Nc1cccnc1
inactive: CCRF-CEM leukemia 12.6%
active: HCT-15 colon 6.69% | HT29 colon 7.6% | SNB-75 CNS -26.5% | SNB-19 CNS 5.92% | U251 CNS 7.85% | PC-3 prostate 3.8% | SK-MEL-5 melanoma -71.5% | UACC-62 melanoma -28.6% | LOX IMVI melanoma -1.37% | SK-MEL-28 melanoma -17.3% | SK-MEL-2 melanoma -4.42% | EKVX NSCLC -13.5% | SN12C renal 6.41% | UO-31 renal -9.74% | TK-10 renal -17.4% | ACHN renal -5.66% | CAKI-1 renal 8.83% | A498 renal -35% | MOLT-4 leukemia 5.84%

N#C/C(=C\c1ccc(-c2ccc(Cl)cc2)o1)C(=O)Nc1ncc(Cc2ccc(Cl)cc2)s1
active: SNB-75 CNS -31.1% | U251 CNS -33.9% | SN12C renal -0.639% | ACHN renal 5.97%
inactive: HCT-15 colon 37.6% | HT29 colon 62.4% | SNB-19 CNS 79.1% | PC-3 prostate 28.8% | SK-MEL-5 melanoma 94.7% | UACC-62 melanoma 46.1% | LOX IMVI melanoma 15.5% | SK-MEL-28 melanoma 34.2% | SK-MEL-2 melanoma 95.4% | EKVX NSCLC 33.7% | UO-31 renal 42.1% | TK-10 renal 19.8% | CAKI-1 renal 39.1% | A498 renal 69.9% | CCRF-CEM leukemia 41.4% | MOLT-4 leukemia 78.3%

NC(=O)c1c(NC(=O)c2ccccc2)sc2c1CCC(=O)C2
active: HT29 colon 9.53% | SNB-75 CNS -3.05% | SK-MEL-5 melanoma -57.6% | UO-31 renal 0.418% | ACHN renal 7.58% | CAKI-1 renal -8.25% | CCRF-CEM leukemia 5.12% | MOLT-4 leukemia 5.67%
inactive: HCT-15 colon 12.4% | SNB-19 CNS 18.6% | U251 CNS 17.6% | PC-3 prostate 10.1% | UACC-62 melanoma 10.7% | LOX IMVI melanoma 17.6% | SK-MEL-28 melanoma 34.9% | SK-MEL-2 melanoma 12.7% | EKVX NSCLC 19.2% | SN12C renal 12.2% | TK-10 renal 54.9% | A498 renal 92.3%

O=C(Cn1cc(CN2CCCCCC2)nn1)Nc1ccc2c(ccn2Cc2ccccc2)c1
inactive: HCT-15 colon 93.3% | HT29 colon 70.5% | SNB-75 CNS 76.1% | SNB-19 CNS 98.8% | U251 CNS 80.8% | PC-3 prostate 82.2% | SK-MEL-5 melanoma 87% | UACC-62 melanoma 96.9% | LOX IMVI melanoma 98.2% | SK-MEL-28 melanoma 99.9% | SK-MEL-2 melanoma 93.2% | EKVX NSCLC 96.1% | SN12C renal 101% | UO-31 renal 54.4% | TK-10 renal 92.2% | ACHN renal 107% | CAKI-1 renal 87.6% | A498 renal 95.2% | MOLT-4 leukemia 89.9%
active: CCRF-CEM leukemia 1.87%
